Bioassay records as filed in PubChem BioAssay.
Hits are enriched below; roughly 3.5% of the tested compounds scored in any of these assays.
TEAD-YAP block: TEAD-YAP interaction inhibition; HEK-TIYL cells, TEAD-Gal4/YAP UAS-luciferase luminescence; 1.4% of 640,000 active; inhibition, % at 9.12 µM; in the data active = inhibition above about 32%
FBW7 act: human FBW7 E3 ligase activation, primary screen; Q969H0; AlphaScreen FBW7–phospho-cyclin E peptide binding, activator screen; normalized activity (activation), % at 26.1 µM; 0.13% of 650,000 active; AID 1259310; in the data active = normalized activity above about 1.9%;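 also: purified mutant Fbw7 with reduced substrate affinity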
GPR151 ag: human GPR151 activation; Q8TDV0; PathHunter beta-arrestin GPR151 cells, luminescence; activation, % at 11.2 µM; 1% of 650,000 active; in the data active = activation above about 4.9%
MITF primary: inhibitors of human MITF; 0.91% of 650,000 active; O75030; inhibition, % at 2.6 µM; AlphaScreen MITF homodimerization, bead proximity signal; in the data active = inhibition above about 50%
Target sequence (O75030 whole entry, looked up): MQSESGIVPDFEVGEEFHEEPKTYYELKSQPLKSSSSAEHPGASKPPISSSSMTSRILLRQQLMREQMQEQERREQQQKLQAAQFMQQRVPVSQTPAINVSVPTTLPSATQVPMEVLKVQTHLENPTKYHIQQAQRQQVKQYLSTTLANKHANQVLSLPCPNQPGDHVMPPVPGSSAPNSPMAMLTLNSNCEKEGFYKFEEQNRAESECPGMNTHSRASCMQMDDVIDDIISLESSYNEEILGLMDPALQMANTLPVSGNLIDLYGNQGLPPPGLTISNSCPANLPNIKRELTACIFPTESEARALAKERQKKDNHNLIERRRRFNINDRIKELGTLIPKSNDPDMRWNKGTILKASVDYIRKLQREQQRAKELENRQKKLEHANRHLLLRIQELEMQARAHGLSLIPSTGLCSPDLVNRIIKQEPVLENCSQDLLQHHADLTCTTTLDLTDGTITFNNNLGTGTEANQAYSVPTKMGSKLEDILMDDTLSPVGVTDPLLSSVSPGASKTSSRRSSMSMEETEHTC
Of the large screens only hits and unclear results are named; the others gave an inactive call.

CCCCCCNc1nc(OC)nc(N2CCOCC2)n1	none
CCN(CC)CCCNC(=O)Cn1ncc2c1-c1cc(C)ccc1OC2	none
OCCCNc1ccc2ncc(-c3ccccc3F)n2n1	TEAD-YAP block 56
O=C(N/C(=C/c1ccccc1)C(=O)N1CCCCCCC1)c1ccccc1	none
Cc1ccc(Nc2nc(Cl)nc(Nc3ccc(C)cc3C)n2)c(C)c1	none
CCOc1ccc(NC(=O)N2CCN(c3ccc(OC)cc3)CC2)cc1	none
COc1cc(CO)ccc1OCc1cccc(C(=O)O)c1	TEAD-YAP block 74.0
C/C(=N/NC(=O)c1n[nH]c2c1CCCC2)c1cccc(O)c1	none
Cc1cc(OCC(=O)Nc2ccc(N3CCOCC3)cc2)ccc1Cl	none
COc1ccc(OCCCOc2ccc(C=O)cc2)cc1	none
COc1cc(C(=O)NN=C2CCCC2)cc(OC)c1OC	TEAD-YAP block 61.9
COc1ccc(OCCOc2ccc(C)cc2[N+](=O)[O-])cc1	none
COc1cccc(O)c1O	TEAD-YAP block 43, MITF primary 90
CC(C)C(=O)Nc1ccc(NC(=O)C(C)C)nc1	none
Cn1nc(CC(=O)NCC2COc3ccccc3O2)c2ccccc2c1=O (stereo not drawn)	TEAD-YAP block 36.0
COc1ccccc1C1CN(CC(=O)N2CCSCC2)Cc2ccccc2O1 (stereo not drawn)	none
CCn1c(CN2CCN(c3ccccc3)CC2)nc2c1c(=O)n(C)c(=O)n2C	TEAD-YAP block 45.5
CN(C)c1ccc(Nc2nc(N)c3ccccc3n2)cc1	TEAD-YAP block 91
O=C(CSc1ccc([N+](=O)[O-])cn1)Nc1ccc(Oc2ccccc2)cc1	none
Cc1ccc(CC(=O)Nc2ccncc2)cc1	TEAD-YAP block 41.6
CC1(C)Cc2c(sc3nc(Cc4c(Cl)cccc4Cl)n(N)c(=O)c23)CO1	none
Cc1ccc(N2CC(C(=O)Nc3nccs3)CC2=O)cc1Cl (stereo not drawn)	TEAD-YAP block 61.2
COC(=O)C1=C(O)/C(=C\c2ccccc2Cl)N=C1C	none
COc1ccc(Oc2ncnc3c2cnn3-c2ccc(F)cc2)cc1	none
C[C@@H]1CN(Cc2nnnn2CC(=O)N2CCC(O)(c3ccccc3)CC2)C[C@H](C)O1	none
O=C(O)c1c(-c2ccccc2)oc2ccc(O)cc12	none
C=CCc1c(C)nc(Sc2c(-c3ccccc3)c3ccc(Cl)cc3[nH]c2=O)[nH]c1=O	none
COc1ccc2ccc(OC)c(/C=C3/C(=O)Nc4ccccc43)c2c1	TEAD-YAP block 53
Oc1c(C(Nc2ccccn2)c2cccnc2)cc(Cl)c2cccnc12 (stereo not drawn)	TEAD-YAP block 58, MITF primary 85
CN(Cc1ccccc1)C(=O)COc1ccc2ccccc2c1	none
Cn1cc(-c2ccc3cnc(Nc4ccc(-n5cnc(N6CCOCC6)n5)cc4)nc3c2-c2ccccc2)cn1	TEAD-YAP block 98
Cc1ccc2cccc(OC(=O)c3ccc(Cl)cc3[N+](=O)[O-])c2n1	none
CCOC(=O)c1c(NC(=O)c2ccc(S(=O)(=O)N(CC)CC)cc2)sc2c1CCN(C(=O)OCC)C2	none
Cc1ccc(Nc2nc(-c3c(C)nc4ccccn34)cs2)cc1	TEAD-YAP block 53
Cc1ccc(NC(=O)NCc2noc3ccccc23)nc1	none
N#CCCN1CCN(C2=NC(=O)/C(=C\c3ccc(Cl)cc3)S2)CC1	none
COc1cccc(NC(=O)Cn2cc(C(C)=O)c3ccccc32)c1	TEAD-YAP block 48.2
CCN(CC)C(=O)C1CCCN(Cc2ccc(C)cc2)C1 (stereo not drawn)	none
O=C(O)CNc1cc(N2CCCCC2)c2noc3c2c1C(=O)c1ccccc1-3	TEAD-YAP block 59.2
Oc1ccc(CN2CCc3nnc(-c4ccccc4)n3CC2)cc1	none
CC12COC3(C(=O)Nc4ccccc4)CC1CCC32C (stereo not drawn)	none
COc1ccc(C(=O)C[n+]2cccc3cc(OC)ccc32)cc1	TEAD-YAP block 53
c1cncc(CNc2nc(Nc3nccc4ccccc34)nc3c2ncn3-c2ccsc2)c1	TEAD-YAP block 59
c1ccc(-n2cnc3c(Nc4ccc5c(c4)OCO5)nc(Nc4ccc5ncccc5c4)nc32)cc1	FBW7 act 7.1
Oc1ccc(-c2cn3c(n2)SCC3)cc1	none
COc1cc(NC(=O)c2cccc(-n3cc(NC(=O)Cc4ccccc4)cn3)c2)ccc1N1CCOCC1	none
CN(C)/C=C/C=C1\CCC/C(=C\N(C)C)C1=O	MITF primary 52
COc1cc(-c2nc3cnccn3c2NC2CCCC2)cc(OC)c1OC	TEAD-YAP block 32
c1cnc(Nc2nc(NC3CC3)c3ncn(C4CCCCC4)c3n2)cn1	TEAD-YAP block 41.8
O=C(NC1CC1)c1ccc2cncc(-c3ccccc3)c2n1	TEAD-YAP block 51
Cc1cnc(CNc2cc(-c3ccccc3F)nc(-c3ccccn3)n2)nc1	TEAD-YAP block 33
COc1ccc(OCC(O)CN2CCCCCC2)cc1 (stereo not drawn)	none
COc1ccc(OCC2c3cc(OC)c(OC)cc3CCN2C(=O)c2ccc([N+](=O)[O-])cc2)cc1 (stereo not drawn)	none
COc1cc(-c2nc3cnccn3c2NC2CCCCC2)cc(OC)c1OC	TEAD-YAP block 38
Cc1cc(Nc2ccc(N3CCOCC3)cc2)nc(Nc2ccncc2)n1	none
COc1cccc(/C=N/NC(=O)c2cccc(Cn3cccn3)c2)c1O	none
CCN(c1ccccc1)S(=O)(=O)c1ccc(C(=O)Nc2ccc(C(C)=O)cc2)cc1	FBW7 act 2.3
COc1ccc(CCNc2nc(NCCN3CCOCC3)nc3c2ncn3-c2ccsc2)cc1	none
CC(C)Oc1ccccc1/C=C1/SC(N2CCOCC2)=NC1=O	TEAD-YAP block 45
CCN1CCN(CC(=O)c2cc(C)n(-c3cccc(C(F)(F)F)c3)c2C)CC1	MITF primary 63
CCOc1ccc(NC(=O)c2ccc(F)c(S(=O)(=O)N(CC)Cc3ccccc3)c2)cc1	TEAD-YAP block 62
CC(CNc1ccc(S(=O)(=O)N2CCCC2)cc1[N+](=O)[O-])c1ccccc1 (stereo not drawn)	none
CC(=O)CCc1ccc(Oc2cc([N+](=O)[O-])cc3c2C(=O)Nc2ccccc2O3)cc1	none
Cc1ccc(/C=C/c2ccc(N(C)C)cc2)[n+](C)c1	TEAD-YAP block 70
CCC(=O)Nc1cc2c(cc1C(=O)c1ccc(Cl)cc1)OCCO2	none
Cc1cc(NC(=O)Cc2csc(NC(=O)c3ccc(Cl)cc3)n2)ccc1Br	none
O=C(N/N=C/c1cc(Br)cc(I)c1O)c1cccnc1	TEAD-YAP block 68.3
COc1ccccc1CN1CCN(C(=O)c2ccc(F)cc2)CC1	none
CCOc1ccccc1-c1cc(C(=O)N/N=C/c2cccc(OCC)c2O)[nH]n1	TEAD-YAP block 69
COc1cccc(/C=N/NC(=O)c2cc(C(C)C)[nH]n2)c1O	TEAD-YAP block 49.0
O=C(N/N=C/c1ccc([N+](=O)[O-])cc1)c1n[nH]c2c1CCC2	TEAD-YAP block 54
COc1ccc(C(=O)Nn2c(SCC(=O)NCc3ccccc3)nc3ccccc3c2=O)cc1	TEAD-YAP block 74
COc1cc2nc(CN3c4ccccc4CC3C)[nH]c(=O)c2cc1OC (stereo not drawn)	TEAD-YAP block 48
C=CCn1c(SCc2ccc(C)cc2)nc2cc(C(=O)NCc3ccco3)ccc2c1=O	none
